# Many of the other results were omitted from the sample, so hits are more common in it than they were.
# Pf Dd2 growth – inhibitors of Plasmodium falciparum Dd2 growth; P. falciparum Dd2 growth, SYBR Green, 72 h; 120,000 compounds, 4.3% hits; Potency, µM (doses to about 28.9 µM), for the others: at the top dose activity, negative = inhibition, most hits filed as inhibitors; AID 1347417; active means well fitted inhibition curve with a large enough effect;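 further: plate controls were DMSO vehicle for no effect and reference drug for full effect; nearly all actives have a fitted effect of over 65% in size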
#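 Infected erythrocytes (Dd2, 0.3% parasitemia, 2.5% hematocrit final) are added to compound in RPMI-1640/Albumax II medium, grown 72 h at 37C in low oxygen, then lysed with saponin/Triton-X containing SYBR Green and read by fluorescence.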
# An asterisk follows results filed as active; i = inactive; [ ] = another dose, or the depositor's remark. Potency means the concentration at half of the fitted maximal effect.
SMILES,Pf Dd2 growth
COc1ccc(CN2CCNc3cc(-c4ccnc(C)c4)ncc3C2)cc1O,-4.2%[44.1 µM]
CCc1noc([C@@H]2CC(F)(F)CN2C(=O)c2ccnn2C)n1,9.4%
CCc1cccc(NC(=O)CN2CCCN(Cc3cccc(C)c3)S2(=O)=O)c1,28.2%
COc1cccc(S(=O)(=O)N2CCC(Oc3ccc(C(N)=O)cn3)CC2)c1,-12.8%
CN1C(=O)CCC2(CNC(=O)c3cccs3)CCC=C12 (configuration not stated),11.9%
COc1ccc([C@H]2C[C@@H](O)[C@@H](O)[C@@H]2NCc2cccc(C#N)c2)cc1,-11.3%[44.1 µM]
CN1CCC(OCCCn2ccnc2-c2ccccc2C(=O)O)CC1,15.3%
COc1ccc(-c2nc(CSCC(=O)N3CCN(c4ccc(OC)cc4)CC3)c(C)o2)cc1,-11.0%
CC(C)C[C@@H]1N[C@H](C(=O)NCc2ccccc2Cl)Cc2c[nH]c3cccc1c23,i
CCc1cccc(-n2c(=O)c3cccnc3n2CC(=O)NCc2ccc(C)cc2)c1,1.12µM*
COc1ccc(-c2cc(N3CCCN(C(=O)Cc4c(F)cccc4Cl)CC3)n[nH]2)cc1,i
COc1ccc(CC(=O)NCc2ccc3c(c2)CCN3C(=O)c2cccc(C)c2)cc1,i
COc1ccc(C(=O)N2CCC3(CC2)CC(OC)CCO3)cc1 (configuration not stated),-9.2%
CN(C)C(=O)C1CN(C(=O)Nc2ccc(F)cc2)CC12CCOCC2 (configuration not stated),17.3%
COc1ccc(Nc2cc(C(=O)NCCCN(C)Cc3ccccc3)c3ccccc3n2)c(OC)c1,17.0%
O=C(Cn1cccc1-c1nc(-c2ccc(F)cc2)no1)Nc1cccc(F)c1,-4.0%
CS(=O)(=O)N(C1CC1)C1CCOC2(CCN(C(=O)c3ccc(F)cc3)CC2)C1 (configuration not stated),i
COc1ccc2[nH]c3c(c2c1)CCNC31CCN(C(=O)CC(C)C)CC1,7.94µM*
COc1cccc(-c2cnc3n[nH]c(-c4ccccc4)c3n2)c1,-22.8%[44.1 µM]
Cc1nocc1C(=O)N1CCCn2ccnc2C1c1cnn(C)c1 (configuration not stated),1.7%
COc1ccc(C(=O)N2CCC3(CC2)NC(=O)N(c2cccc(F)c2)N3)cc1F,i
Cc1cnc(C(=O)N2CCCC(CCc3cccc(F)c3)C2)cn1 (configuration not stated),2.0%
COc1cc(C2c3c(oc4ccccc4c3=O)C(=O)N2Cc2ccccc2Cl)ccc1O (configuration not stated),-26.2%
CCn1c(CO)nnc1C1CC(NC(=O)Cc2c(C)n[nH]c2C)C1 (configuration not stated),-2.0%
N#Cc1ccc(C(=O)NC2CCN(c3cc(-c4ccccc4)[nH]n3)CC2)cc1,i
SMILES,Pf Dd2 growth
O=C(Cc1ccccn1)N1CCC(N2CCCCCC2=O)CC1,-10.6%[44.1 µM]
COC(=O)c1ccc(OCC2c3cc(OC)c(OC)cc3CCN2C(=O)Cc2ccc(OC)cc2)cc1 (configuration not stated),10µM*
CCOc1cccc(C(=O)N2CCC(c3nc4ccccc4s3)CC2)c1,87.0%
CN(C)C(C(=O)N1CCN(Cc2nccn2C)CC1)c1cccc(F)c1 (configuration not stated),-4.7%
CCC1Oc2ccc(NC(=O)Cc3ccc(F)cc3)cc2CN(Cc2cccc(OC)c2)C1=O (configuration not stated),3.98µM*
C#CCN(C)C(=O)[C@@H](C)C1CC[C@@]2(C)Cc3sc(NC)nc3[C@@H](C)[C@@H]2[C@H]1O (some centres not stated),i
COC(=O)c1ccccc1NC(=O)c1cc2c(s1)-c1ccccc1OC2,18.8%
Cn1ncc(N2CCCC(CC(=O)N3CCSCC3)C2)cc1=O (configuration not stated),-9.4%
Cc1cc(C)n(-c2cccc(CN(C)C(=O)C3CCC(=O)N(Cc4ccccn4)C3)c2)n1 (configuration not stated),10.9%
COc1ccc(-c2noc(-c3cccn3CC(=O)Nc3cccc(Cl)c3)n2)cc1F,2.51µM*
COc1ccccc1CN1CC[C@H]2COC(=O)N2c2cc(C)ccc2C1,-21.1%[44.1 µM]
Cc1cc(S(=O)(=O)N2CCC(c3noc(COc4ccc(F)cc4)n3)CC2)ccc1F,-18.9%
Cc1cc(C)n(CCc2nc3c4ccccc4nc(SCc4ccc(F)cc4)n3n2)n1,-8.3%
COc1ccc(-c2nc3scc(CCNS(=O)(=O)c4ccccc4F)n3n2)cc1,-10.8%
Cn1cc(NC(=O)CN2CCC(N3CCCC(C(=O)N4CCCC4)C3)CC2)cn1 (configuration not stated),-9.7%
COCCN1C(=O)c2ccccc2C(C(=O)NC(C)C)C12CCCCC2 (configuration not stated),-7.1%
CC(C)CCNC(=O)N1CCC(Oc2ncccc2C(=O)N(C)C)C1 (configuration not stated),-6.9%
COc1ccc(C(=O)Nc2ccnn2C2CCN(c3nccc(N)n3)CC2)cc1,-15.0%
CCCc1noc(-c2cn(C3CCN(C(=O)c4cccc(N(C)C)c4)CC3)nn2)n1,3.55µM*
Cc1ccccc1-c1nc(Cn2ccnc2C(C)C)c(C)o1,11.2µM*
CSc1ccc(NC(=O)c2nnn3c2COC(c2ccc(C)cc2)C3)cc1 (configuration not stated),-25.7%
COc1nccnc1NC1CCN(C(=O)Cc2c(C)noc2C)CC1,i[5.79 µM]
Cc1ccc(C2NC(=O)N(CC(=O)N3CCN(c4ccccc4)CC3)C3=C2C(=O)OC3)cc1 (configuration not stated),i

# Source: PubChem
